Results filed as inconclusive are left out. The source made the active and inactive calls. The call rests on the fitted dose curve; in most records, active means well fitted curve in either direction with a large enough effect (not every such curve was filed as active); inconclusive means small, poorly fitted or top-dose-only effect, or another doubt; inactive means flat fitted curve, though single readings scatter.
On the % scale 0 is the no-effect control and ±100 the full control effect.

One assay is described as follows: NFAT Signaling Pathway (AID 444).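 Further: carbachol stimulus at about its EC50 of 1 µM final.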 The note with it: Jurkat NFAT-bla M1, carbachol, beta-lactamase ratio, 5 h; at 17.2 µM (top of the series) unless noted. In a few lines:
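Read-out: CCF4 FRET ratio (460 nm/530 nm) after 1 h RT dye loading, used for %activity and AC50 from titration series. Cells: Jurkat NFAT-β-lactamase/M1 line, treated with compound plus 1 uM carbachol for 5 h, 37 °C.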
`CC(C)(C)c1ccc(O)c(N)c1`: the activity change, negative = inhibition was -5.9% (inactive).
For `CCOC(=O)CSc1nc(-c2ccc3c(c2)OCO3)ccc1C#N`, the activity change, negative = inhibition was 18.5% (inactive).
Take `C=C(C)CSC1=C(C#N)C(c2ccsc2)CC(=O)N1` (stereo not drawn): the activity change, negative = inhibition is -0.539% (inactive).
In the case of `COc1ccccc1N(Cc1cc2cccc(C)c2[nH]c1=O)C(=O)C(C)C`, the activity change, negative = inhibition is 11.3% (inactive).
As to `CCOC(=O)CCc1c(C)c(C#N)c2nc3ccccc3n2c1-n1ccnc1C`, the activity change, negative = inhibition was -1.61% (inactive).
In the case of `CCn1cc(/C=N/O)c(C)n1`, the activity change, negative = inhibition was -4.37% (inactive).
On the same count and under the same terms, in the case of `CCOC(=O)c1[nH]c2cc3c(cc2c1NC(=O)CN1CCC2(CC1)OCCO2)OCO3` it was 6.91% (inactive); in that of `Cc1c(C)n(C(=O)CSc2nccn2C)c2ccccc12`, -0.559% (inactive).
Turning to `COc1cccc(OC)c1C(=O)Nc1nc2ccc(S(C)(=O)=O)cc2s1`, the activity change, negative = inhibition is 21% (inactive).
In the case of `COC(=O)CSCC(=O)Nc1cc2c(cc1C(C)=O)OCO2`, the activity change, negative = inhibition is 29.7% (inactive).
The same measure, in the same setting: as for `CC(=O)c1c(OCC(=O)O)ccc2c(C)cc(=O)oc12`, the figure is -8.66% (inactive).
Same read-out and setting: in the case of `CC(=O)[C@H]1[C@@H]2C(=O)N(c3cccc(Cl)c3)C(=O)[C@@H]2[C@H]2c3ccccc3C=CN21` it was -7.09% (inactive); in that of `Cc1cc(COc2ccccc2OCCN2CCN(C)CC2)no1`, -13.9% (inactive); in that of `COc1cccc(N2C(=O)C(O)=C(C(C)=O)C2c2ccc(OC)c(OC)c2)c1` (stereo not drawn), 9.05% (inactive).
For the compound `CCCc1nnc(NC(=O)Nc2ccccc2OC)s1`, the activity change, negative = inhibition was 25% (inactive).
Consider `Cn1c(OCc2cccnc2)nc2c1c(=O)n(Cc1ccccc1)c(=O)n2C`, for which the activity change, negative = inhibition is -1.28% (inactive).
`O=C1C2CC=C(Cl)CC2C(=O)N1CNc1ccccn1` (stereo not drawn): the activity change, negative = inhibition was -12.9% (inactive).
Take `COc1cc(C)nc(Oc2ccc(=O)[nH]n2)n1`: the activity change, negative = inhibition is -26.6% (inactive).
The same measure, in the same setting: as for `CCOP(=O)(c1ccccc1)C1(C#N)CCCC1` (stereo not drawn), the figure is 7.44% (inactive); as for `CC12CCC(=O)N1c1c(sc3nc(N4CCOCC4)c4c(c13)CCCC4)C(=O)N2` (stereo not drawn), 8.35% (inactive); as for `CCCOc1ccc(C2NC(=O)NC2=O)cc1` (stereo not drawn), 9.35% (inactive).
Take `CC(=O)Nc1cccc(NC(=O)CSc2nc(C)c(C)c(C)c2C#N)c1`: the activity change, negative = inhibition is 8.76% (inactive).
On the same count and under the same terms, in the case of `Cn1c(O)c(C=Nc2ccc(Cc3ccncc3)cc2)c(=O)n(C)c1=O` it was -10.1% (inactive); in that of `COc1cc(C)nc(Nc2nc(C)c(C(C)=O)s2)n1`, -2.73% (inactive).
Turning to `CN(C)c1nc2sc3c(c2c(=O)n1C)CC(C)(C)OC3`, the activity change, negative = inhibition was -2.36% (inactive).
For `Cc1c(=O)n(OCc2c(F)cccc2F)c2ccccc2[n+]1[O-]`, the activity change, negative = inhibition was -0.573% (inactive).
`COc1ccccc1Cn1c2nc3ccccc3nc2c2c(=O)n(CC(C)C)cnc21`: the activity change, negative = inhibition is 4.7% (inactive).
As to `COc1ccc(OC)c(C2C(C(=O)c3ccco3)=C(O)C(=O)N2CCCN2CCOCC2)c1` (stereo not drawn), the activity change, negative = inhibition was 0.311% (inactive).
As for `Cc1cc(CCC(=O)O)c(C)cc1CCC(=O)O`, the activity change, negative = inhibition is 2.85% (inactive).
Turning to `CCSc1nnc(NC(=O)C(C)(C(F)(F)F)C(F)(F)F)s1`, the activity change, negative = inhibition was -18.1% (inactive).
Same read-out and setting: as for `CCOC(=O)C(C#N)C(Cc1ccccc1)c1ccco1` (stereo not drawn), the figure is -8.09% (inactive); as for `CCOCCn1c(SCc2c(F)cccc2Cl)nc2c1c(=O)[nH]c(=O)n2C`, -17.4% (inactive); as for `Cn1cc(Cl)nc1C(O)c1ccccc1` (stereo not drawn), -2.26% (inactive).
On the same count and under the same terms, in the case of `Cc1c(/C(O)=C2/C(=O)C(=O)N(CCCN3CCOCC3)C2c2ccncc2)cnn1-c1ccccc1` (stereo not drawn) it was -3.84% (inactive).
As for `Clc1ccc(-c2nn3c(-c4cccc(Cl)c4)nnc3s2)cc1`, the activity change, negative = inhibition was -4.86% (inactive).
As to `CCN(CC)CCCN1C(=O)C(O)=C(C(=O)c2ccc(C)o2)C1c1ccc(C)o1` (stereo not drawn), the activity change, negative = inhibition was -12.9% (inactive).
Still for that read-out and setting: as for `CCOC(=O)N1CCN(/C=C(\C#N)c2nc3ccccc3s2)CC1`, the figure is 13.1% (inactive); as for `CN(C)CCCN1C(=O)C(O)=C(C(=O)c2cc3ccccc3o2)C1c1ccccc1` (stereo not drawn), -4.4% (inactive); as for `CCCCCCCC(=O)OCC(=O)[C@@]1(O)CC[C@H]2[C@@H]3CCC4=CC(=O)CC[C@]4(C)[C@H]3[C@@H](O)C[C@@]21C`, -28.6% (inactive).

Another assay is described as follows: Stat Signaling Pathway (AID 446).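 Further: ME-180 cervical cancer cells given 40 pM IL-6 alongside compound; SIE-controlled beta-lactamase reporter measured as 460/530 nm FRET emission ratio.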 To be noted: ME-180 (cervical carcinoma) SIE beta-lactamase reporter, IL-6 stimulated, 5 h; at 17.2 µM (top of the series) unless noted. In outline: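 Normalization used AC90 stimulation (300 pM IL-6) and AC90 inhibition (125 nM pan-JAK inhibitor at 40 pM IL-6). The underlying signal is SIE-driven beta-lactamase in ME-180 cells after 5 h IL-6 exposure with compound.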
As to `CC(C)(C)c1ccc(O)c(N)c1`, the activity, negative = inhibition was 8.3% (inactive).
Same read-out and setting: in the case of `CCOC(=O)CSc1nc(-c2ccc3c(c2)OCO3)ccc1C#N` it was 4.79% (inactive).
For `C=C(C)CSC1=C(C#N)C(c2ccsc2)CC(=O)N1` (stereo not drawn), the activity, negative = inhibition is -1.45% (inactive).
As for `COc1ccccc1N(Cc1cc2cccc(C)c2[nH]c1=O)C(=O)C(C)C`, the activity, negative = inhibition was -8.46% (inactive).
`CCOC(=O)CCc1c(C)c(C#N)c2nc3ccccc3n2c1-n1ccnc1C`: the activity, negative = inhibition is -4.34% (inactive).
Same read-out and setting: as for `CCn1cc(/C=N/O)c(C)n1`, the figure is 14% (inactive); as for `CCOC(=O)c1[nH]c2cc3c(cc2c1NC(=O)CN1CCC2(CC1)OCCO2)OCO3`, -9.66% (inactive).
On the same count and under the same terms, as for `Cc1c(C)n(C(=O)CSc2nccn2C)c2ccccc12`, the figure is 0.828% (inactive); as for `COc1cccc(OC)c1C(=O)Nc1nc2ccc(S(C)(=O)=O)cc2s1`, -10.6% (inactive); as for `COC(=O)CSCC(=O)Nc1cc2c(cc1C(C)=O)OCO2`, 9.85% (inactive).
For `CC(=O)c1c(OCC(=O)O)ccc2c(C)cc(=O)oc12`, the activity, negative = inhibition was 13.1% (inactive).
The same measure, in the same setting: as for `CC(=O)[C@H]1[C@@H]2C(=O)N(c3cccc(Cl)c3)C(=O)[C@@H]2[C@H]2c3ccccc3C=CN21`, the figure is -13.6% (inactive); as for `Cc1cc(COc2ccccc2OCCN2CCN(C)CC2)no1`, -0.578% (inactive).
Consider `COc1cccc(N2C(=O)C(O)=C(C(C)=O)C2c2ccc(OC)c(OC)c2)c1` (stereo not drawn), for which the activity, negative = inhibition was 0.326% (inactive).
In the case of `CCCc1nnc(NC(=O)Nc2ccccc2OC)s1`, the activity, negative = inhibition was -4.19% (inactive).
The same measure, in the same setting: in the case of `Cn1c(OCc2cccnc2)nc2c1c(=O)n(Cc1ccccc1)c(=O)n2C` it was 4.58% (inactive); in that of `O=C1C2CC=C(Cl)CC2C(=O)N1CNc1ccccn1` (stereo not drawn), 7.34% (inactive); in that of `COc1cc(C)nc(Oc2ccc(=O)[nH]n2)n1`, 13.6% (inactive).
Still for that read-out and setting: as for `CCOP(=O)(c1ccccc1)C1(C#N)CCCC1` (stereo not drawn), the figure is 7.92% (inactive); as for `CC12CCC(=O)N1c1c(sc3nc(N4CCOCC4)c4c(c13)CCCC4)C(=O)N2` (stereo not drawn), -5.31% (inactive); as for `CCCOc1ccc(C2NC(=O)NC2=O)cc1` (stereo not drawn), -1.78% (inactive).
In the case of `CC(=O)Nc1cccc(NC(=O)CSc2nc(C)c(C)c(C)c2C#N)c1`, the activity, negative = inhibition was -4.2% (inactive).
As to `Cn1c(O)c(C=Nc2ccc(Cc3ccncc3)cc2)c(=O)n(C)c1=O`, the activity, negative = inhibition is -1.74% (inactive).
The same measure, in the same setting: in the case of `COc1cc(C)nc(Nc2nc(C)c(C(C)=O)s2)n1` it was 4.9% (inactive).
The same measure, in the same setting: as for `CN(C)c1nc2sc3c(c2c(=O)n1C)CC(C)(C)OC3`, the figure is 10.9% (inactive).
The same measure, in the same setting: as for `Cc1c(=O)n(OCc2c(F)cccc2F)c2ccccc2[n+]1[O-]`, the figure is 2.13% (inactive); as for `COc1ccccc1Cn1c2nc3ccccc3nc2c2c(=O)n(CC(C)C)cnc21`, -12.8% (inactive).
Regarding `COc1ccc(OC)c(C2C(C(=O)c3ccco3)=C(O)C(=O)N2CCCN2CCOCC2)c1` (stereo not drawn), the activity, negative = inhibition was -6.98% (inactive).
Same read-out and setting: in the case of `Cc1cc(CCC(=O)O)c(C)cc1CCC(=O)O` it was 7.37% (inactive); in that of `CCSc1nnc(NC(=O)C(C)(C(F)(F)F)C(F)(F)F)s1`, -24.8% (inactive).
On the same count and under the same terms, in the case of `CCOC(=O)C(C#N)C(Cc1ccccc1)c1ccco1` (stereo not drawn) it was -9.08% (inactive); in that of `CCOCCn1c(SCc2c(F)cccc2Cl)nc2c1c(=O)[nH]c(=O)n2C`, -2.5% (inactive).
Still for that read-out and setting: as for `Cn1cc(Cl)nc1C(O)c1ccccc1` (stereo not drawn), the figure is 6.92% (inactive).
On to `Cc1c(/C(O)=C2/C(=O)C(=O)N(CCCN3CCOCC3)C2c2ccncc2)cnn1-c1ccccc1` (stereo not drawn), for which the activity, negative = inhibition was 5.14% (inactive).
Still for that read-out and setting: as for `Clc1ccc(-c2nn3c(-c4cccc(Cl)c4)nnc3s2)cc1`, the figure is 3.59% (inactive).
Consider `CCN(CC)CCCN1C(=O)C(O)=C(C(=O)c2ccc(C)o2)C1c1ccc(C)o1` (stereo not drawn), for which the activity, negative = inhibition is 9.39% (inactive).
Regarding `CCOC(=O)N1CCN(/C=C(\C#N)c2nc3ccccc3s2)CC1`, the activity, negative = inhibition is -10% (inactive).
For the compound `CN(C)CCCN1C(=O)C(O)=C(C(=O)c2cc3ccccc3o2)C1c1ccccc1` (stereo not drawn), the activity, negative = inhibition is 1.48% (inactive).
Same read-out and setting: as for `CCCCCCCC(=O)OCC(=O)[C@@]1(O)CC[C@H]2[C@@H]3CCC4=CC(=O)CC[C@]4(C)[C@H]3[C@@H](O)C[C@@]21C`, the figure is 7.91% (inactive).

For the origin of these results see PubChem BioAssay (NCATS).
